# From PubChem BioAssay
# An excerpt weighted towards active compounds, which were near 18% of everything screened.
# Six1-Eya2 blk = Six1/Eya2 interaction inhibition | Q15475+O00167 | AlphaScreen GST-Six1/His-Eya2 binding, biochemical; active compounds read low | activity change, % (no concentration beside the values) | actives 0.56% (n = 360,000) | AID 651725; in the data active = activity change below about -65%; inconclusive = mostly about -30% to -63%
#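 AlphaScreen luminescence read after one hour at 37 °C in darkness. Pin-transferred compounds met GST-Six1 and His-Eya2 protein (5X stock 250 nM/500 nM) plus glutathione donor and Ni-chelate acceptor beads (5X, 50 ug/mL).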
# IL-1B inflam inh = inhibitors of inflammasome signaling (IL-1 beta secretion); THP-1 LPS/ATP IL-1B secretion, AlphaLISA, 16 h; active compounds read low; activity change, % at 57.5 µM; actives 4.7% (n = 360,000); in the data active = activity change below about -50%; inconclusive = mostly about -30% to -49%
#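 THP-1 cells pretreated 1 hr with compounds (up to 57.5 uM final), then stimulated with LPS (250 ng/mL final) plus ATP (1.25 mM final); secreted IL-1B measured by AlphaLISA after 16 hr, decreased signal indicating inhibition.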
# DT40 TDP1 no CPT = qHTS for Inhibitors of human tyrosyl-DNA phosphodiesterase 1 (TDP1): qHTS in cells in absence of CPT; DT40 Tdp1-/- hTDP1 cells, no CPT, ATP luminescence, 48 h; Potency, µM (series often up to 46.2 µM), for inactives: top-dose activity change, negative = growth inhibition, hits mostly inhibitors; actives 15% (n = 420,000); AID 686978, 2013; note: potency is the fitted concentration of half-maximal effect; nearly all actives have a fitted effect of over 55% in size
#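 Growth kinetics read by CellTiter-Glo luminescence after ≥48 hr at 37 °C. Cells: DT40 Tdp1-/- stably carrying human TDP1, 400 per well, compound exposure in the absence of CPT (DMSO vehicle).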
# DT40 TDP1 CPT = growth inhibition of DT40 Tdp1-/-;hTDP1 cells with camptothecin (screen for TDP1 inhibitors); chicken DT40 Tdp1-/-;hTDP1 cells + 20 nM CPT, ATP luminescence, 48 h; Potency, µM (titrated, usually from 46.2 µM), without a hit: at the top dose activity change, negative = growth inhibition, hits mostly inhibitors; actives 12% (n = 420,000); AID 686979; note: potency is the fitted concentration of half-maximal effect; nearly all actives have a fitted effect of over 55% in size
#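 Chicken DT40 Tdp1-/- cells complemented with human TDP1, 400 cells/well, exposed to compounds plus 20 nM camptothecin for at least 48 h at 37 C; viability read as ATP content by CellTiter-Glo luminescence.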
# TDP1 inh = blocks human tyrosyl-DNA phosphodiesterase 1. Q9NUW8. recombinant TDP1, AlphaScreen DNA substrate cleavage. Potency, µM (top dose mostly 130 µM), inactives show top-dose activity change, negative = inhibition, actives largely listed as inhibitors. actives 0.28% (n = 350,000); note: potency is the fitted concentration of half-maximal effect; nearly all actives have a fitted effect of over 40% in size
# Target sequence (Q9NUW8 whole entry, looked up): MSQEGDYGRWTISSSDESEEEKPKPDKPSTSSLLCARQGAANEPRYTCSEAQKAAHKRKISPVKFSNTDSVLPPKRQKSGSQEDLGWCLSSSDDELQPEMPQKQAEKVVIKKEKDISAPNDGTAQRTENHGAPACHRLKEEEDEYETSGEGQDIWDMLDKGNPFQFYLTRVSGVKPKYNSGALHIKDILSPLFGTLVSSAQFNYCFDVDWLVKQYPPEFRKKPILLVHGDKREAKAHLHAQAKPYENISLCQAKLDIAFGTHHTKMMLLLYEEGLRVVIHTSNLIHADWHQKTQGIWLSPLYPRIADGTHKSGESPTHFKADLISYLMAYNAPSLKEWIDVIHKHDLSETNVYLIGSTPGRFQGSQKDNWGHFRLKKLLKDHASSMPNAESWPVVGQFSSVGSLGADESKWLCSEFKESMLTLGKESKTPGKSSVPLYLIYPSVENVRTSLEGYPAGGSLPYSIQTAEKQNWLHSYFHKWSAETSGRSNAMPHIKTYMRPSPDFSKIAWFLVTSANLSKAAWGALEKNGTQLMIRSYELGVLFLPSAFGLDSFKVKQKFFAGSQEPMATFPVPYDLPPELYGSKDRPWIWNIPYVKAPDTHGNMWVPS
#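 Here, a 5' biotin and 3' phosphotyrosine-FITC DNA oligonucleotide reports Tdp1 activity: intact substrate bridges AlphaScreen beads, while cleavage leaves a 3' phosphate and drops signal. All incubations at room temperature.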
# CtBP-E1A inh = inhibitors of CtBP/E1A interaction; actives 0.49% (n = 340,000); AlphaScreen GST-E1A/His-CtBP binding, 1536-well; active compounds read low; activity change, % (concentration not given with the values); in the data active = activity change below about -65%; inconclusive = mostly about -30% to -63%
#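 GST-E1A and His-tagged CtBP (125 nM each as 5X stock) were preincubated with pin-transferred compound for 2 h at 37 °C in the dark, then glutathione donor and nickel acceptor beads were added for 1 h before AlphaScreen reading.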
# Numbers without * were called inactive; u = inconclusive; x = not tested or not shown; [ ] = another dose, or the depositor's remark. Unless noted, calls come from the whole dose curve; as a rule, active = well fitted curve in the direction sought with a large enough effect; inconclusive = small, poorly fitted or top-dose-only effect, or another doubt; inactive = no such curve, though single readings can be large; an effect the other way counts as inactive or inconclusive. % is set by controls: 0 for no effect and ±100 for the full control effect.
SMILES,Six1-Eya2 blk,IL-1B inflam inh,DT40 TDP1 no CPT,DT40 TDP1 CPT,TDP1 inh,CtBP-E1A inh
Brc1ccc2nc(-c3ccco3)c(Cc3ccccc3)n2c1,-15,-22,u,u,x,-2
COc1ccc(Cc2nnc(NC(=O)Nc3ccccc3OC)s2)cc1,5,113,u,-2%,x,2
O=C(CSc1nc2ccccc2n1Cc1cccc(C(F)(F)F)c1)NCc1ccccc1,x,x,u,18µM*,-1%,x
Cc1cccc(NC(=O)Cn2nc(-c3cccs3)ccc2=O)c1C,-6,-2,-5%,13%,6%,-11
O=C(C[n+]1cccc2cccc(O)c21)c1ccc(F)cc1,x,x,u,7.1µM*,x,x
CN1NC(c2ccccc2)NN(C)C1=O,0,-13,-29%,18µM*,x,0
O=C1CCC(C(=O)Nc2cccc(S(=O)(=O)Nc3ccccc3F)c2)=NN1,4,-12,13µM*,18µM*,1%,-6
C[C@H]1COc2cccc(N3CCN(Cc4ccccc4F)CC3)c2S(=O)(=O)N1,-10,21,u,-11%,x,3
COC(=O)c1c(NC(=O)CC2Nc3cc(C)c(C)cc3NC2=O)sc(C)c1C (stereo not drawn),1,7,u,21µM*,3%,0
COc1cccc(NC(=O)c2nc(S(C)(=O)=O)ncc2Cl)c1,24,-101*,0.65µM*,1µM*,3%,-90*
CCOC(=O)/C(C#N)=C/c1cc2ccccc2nc1Cl,1,56,4µM*,2.8µM*,7%,4
COc1ccc(O)c(/C=N/Nc2nc(Nc3ccccc3)nc(-n3nc(C)cc3C)n2)c1,u,-23,0.52µM*,0.58µM*,13%,u
COC(=O)C1=C(C)OC(N)=C(C#N)C1c1cc(OC)c(OCC(N)=O)cc1Cl (stereo not drawn),-2,20,u,u,-2%,-2
O=C(CSc1nc(-c2ccccc2)no1)N1CCCCC1,x,x,3.7µM*,u,3%,x
COc1ccccc1N1CCN(C(=O)CSc2nc(-c3ccc(C(C)C)cc3)no2)CC1,x,x,6.5µM*,23µM*,-3%,x
CCCCN(CC)CCCNC(=O)c1cn(C)c(=O)c2c1c1ccccc1n2C,4,6,3%,11%,-5%,x
CCCN(CCC)C(=O)c1ccc2c(c1)N(CC)C(=O)c1ccccc1S2(=O)=O,1,-7,u,u,x,5
CCc1ccc(CN(C)CC(=O)Nc2ccccc2[N+](=O)[O-])cc1,-26,5,u,u,5%,-25
Cc1cc(C)cc(N2CCn3c2nc2c3c(=O)n(Cc3ccc(Cl)cc3)c(=O)n2C)c1,x,x,-6%,-3%,3%,x
Cc1c(C(=O)OCCOc2ccccc2)[nH]c2c1C(=O)CC(c1ccc(C(C)(C)C)cc1)C2 (stereo not drawn),x,x,u,-26%,8%,x
CC1CCC2(CC1)NC(=O)N(CC(=O)Nc1ccccc1-c1ccccc1)C2=O (stereo not drawn),7,-2,u,-7%,3%,2
CCOc1ccc(S(=O)(=O)NCCC(=O)N2CCN(Cc3ccccc3)CC2)cc1,0,0,u,u,4%,3
O=C(Cc1nn[nH]n1)Nc1ccc(F)cc1F,16,1,-2%,1%,x,6
O=C(OCn1ncc(Cl)c(Cl)c1=O)c1ccccc1Cl,-9,-97*,4.6µM*,2.3µM*,1%,-4
